# According to PMC7862700, “An all-to-all approach to the identification of sequence-specific readers for epigenetic DNA modifications on cytosine”:
# Legend:
# Assay in all cases: DAPPL (digital affinity profiling via proximity ligation, sequencing); 10 mM Tris-HCl pH 7.5, 50 mM NaCl, 1 mM DTT, 4% glycerol, room temperature, 30 min; GST-TFs on glutathione beads, 16-mer random dsDNA library, 0.1% formaldehyde crosslink after washing; high values mean tight binding
# Settings in all cases: protein: recombinant; tags: N-terminal GST; dsDNA, one strand shown
# [1] = molecular target: T1, FLI1 (Homo sapiens, UniProt Q01543 1-452)
# T1 sequence: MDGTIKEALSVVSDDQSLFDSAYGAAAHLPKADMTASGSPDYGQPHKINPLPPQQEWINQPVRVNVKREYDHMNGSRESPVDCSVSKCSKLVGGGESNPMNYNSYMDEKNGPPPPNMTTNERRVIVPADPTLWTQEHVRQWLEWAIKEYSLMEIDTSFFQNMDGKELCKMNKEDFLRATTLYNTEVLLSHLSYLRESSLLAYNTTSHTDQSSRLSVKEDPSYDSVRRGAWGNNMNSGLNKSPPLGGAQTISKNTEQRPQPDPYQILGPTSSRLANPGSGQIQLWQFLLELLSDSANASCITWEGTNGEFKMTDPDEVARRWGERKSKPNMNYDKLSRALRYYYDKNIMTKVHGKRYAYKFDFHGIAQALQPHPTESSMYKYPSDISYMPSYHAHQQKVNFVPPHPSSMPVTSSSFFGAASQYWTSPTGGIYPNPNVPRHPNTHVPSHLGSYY
# In short: (§1)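 A tag-only sample was pooled with DNA-barcoded human transcription factors that had been expressed in yeast as GST fusions and captured on glutathione beads. The pools were incubated for 30 min at room temperature with 200 nmole of a random double-stranded 16-mer DNA library in Tris/NaCl/DTT/glycerol buffer, then washed, crosslinked with 0.1% formaldehyde, proximity-ligated (BsaI/T4 ligase, 1 h, 37 °C), PCR-amplified and sequenced on an Illumina NextSeq500. Binding signal is each hexamer's read frequency for a factor divided by its frequency for the tag-only sample.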
# [2] = molecular target: T2, ELK1 (Homo sapiens, UniProt P19419 1-428)
# T2 sequence: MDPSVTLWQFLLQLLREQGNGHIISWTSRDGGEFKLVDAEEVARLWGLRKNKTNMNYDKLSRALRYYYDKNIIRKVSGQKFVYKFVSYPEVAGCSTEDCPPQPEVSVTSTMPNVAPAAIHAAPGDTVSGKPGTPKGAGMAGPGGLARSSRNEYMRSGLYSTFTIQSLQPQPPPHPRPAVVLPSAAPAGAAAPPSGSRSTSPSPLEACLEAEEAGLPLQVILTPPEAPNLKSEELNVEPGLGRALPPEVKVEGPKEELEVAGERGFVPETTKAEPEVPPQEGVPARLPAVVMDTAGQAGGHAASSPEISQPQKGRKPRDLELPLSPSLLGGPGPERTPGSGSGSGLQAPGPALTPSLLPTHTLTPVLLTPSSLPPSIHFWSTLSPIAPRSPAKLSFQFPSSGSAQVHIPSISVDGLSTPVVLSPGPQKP
# In short: as §1
# [3] = molecular target: T3, GABPA (Homo sapiens, UniProt Q06546 1-454)
# T3 sequence: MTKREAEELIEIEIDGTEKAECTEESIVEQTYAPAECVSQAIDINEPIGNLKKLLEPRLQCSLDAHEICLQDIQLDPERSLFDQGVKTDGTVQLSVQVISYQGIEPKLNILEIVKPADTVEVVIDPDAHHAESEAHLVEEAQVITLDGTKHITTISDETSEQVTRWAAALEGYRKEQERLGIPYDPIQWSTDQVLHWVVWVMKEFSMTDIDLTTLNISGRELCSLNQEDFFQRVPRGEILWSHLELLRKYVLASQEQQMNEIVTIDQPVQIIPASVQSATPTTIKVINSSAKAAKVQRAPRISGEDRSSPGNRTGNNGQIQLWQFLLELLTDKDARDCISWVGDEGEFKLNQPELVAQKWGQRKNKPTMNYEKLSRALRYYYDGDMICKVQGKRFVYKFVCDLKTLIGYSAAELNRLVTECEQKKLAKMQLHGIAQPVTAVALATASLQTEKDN
# In short: as §1
# [4] = molecular target: T4, ERG (Homo sapiens, UniProt P11308 1-479)
# T4 sequence: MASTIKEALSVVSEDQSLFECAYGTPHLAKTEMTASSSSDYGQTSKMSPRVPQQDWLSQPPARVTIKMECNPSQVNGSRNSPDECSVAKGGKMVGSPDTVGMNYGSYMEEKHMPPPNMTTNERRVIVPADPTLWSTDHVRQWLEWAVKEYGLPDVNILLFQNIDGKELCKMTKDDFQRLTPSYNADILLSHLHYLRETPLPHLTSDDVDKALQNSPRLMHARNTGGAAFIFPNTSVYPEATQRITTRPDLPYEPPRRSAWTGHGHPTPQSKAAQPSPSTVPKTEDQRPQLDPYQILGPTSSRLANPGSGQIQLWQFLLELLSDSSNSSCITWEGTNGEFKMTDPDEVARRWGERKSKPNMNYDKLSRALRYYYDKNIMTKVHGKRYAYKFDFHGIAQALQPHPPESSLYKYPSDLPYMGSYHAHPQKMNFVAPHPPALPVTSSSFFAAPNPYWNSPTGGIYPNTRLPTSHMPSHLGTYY
# In short: as §1
# [5] = molecular target: ELF1 (Homo sapiens, UniProt P32519 1-619)
# ELF1, sequence (P32519 whole entry): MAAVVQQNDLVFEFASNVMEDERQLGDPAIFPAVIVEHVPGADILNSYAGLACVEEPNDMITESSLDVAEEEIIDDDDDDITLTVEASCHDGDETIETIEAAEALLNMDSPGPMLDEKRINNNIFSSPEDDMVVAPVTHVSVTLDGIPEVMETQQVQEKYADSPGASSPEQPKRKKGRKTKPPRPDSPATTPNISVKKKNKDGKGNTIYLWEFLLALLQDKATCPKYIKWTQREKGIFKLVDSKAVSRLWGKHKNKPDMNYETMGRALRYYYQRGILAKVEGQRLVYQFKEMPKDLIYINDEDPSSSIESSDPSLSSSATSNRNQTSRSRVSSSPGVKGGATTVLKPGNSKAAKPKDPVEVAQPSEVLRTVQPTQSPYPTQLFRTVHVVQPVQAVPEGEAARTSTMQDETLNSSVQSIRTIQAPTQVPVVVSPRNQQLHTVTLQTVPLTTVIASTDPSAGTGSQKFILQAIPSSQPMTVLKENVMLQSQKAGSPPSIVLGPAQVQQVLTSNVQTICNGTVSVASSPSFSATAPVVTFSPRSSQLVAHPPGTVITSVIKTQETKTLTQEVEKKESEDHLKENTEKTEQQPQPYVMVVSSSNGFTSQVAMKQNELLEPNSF
# In short: as §1
# [6] = molecular target: T5, EHF (Homo sapiens, UniProt Q9NZC4 1-300)
# T5 sequence: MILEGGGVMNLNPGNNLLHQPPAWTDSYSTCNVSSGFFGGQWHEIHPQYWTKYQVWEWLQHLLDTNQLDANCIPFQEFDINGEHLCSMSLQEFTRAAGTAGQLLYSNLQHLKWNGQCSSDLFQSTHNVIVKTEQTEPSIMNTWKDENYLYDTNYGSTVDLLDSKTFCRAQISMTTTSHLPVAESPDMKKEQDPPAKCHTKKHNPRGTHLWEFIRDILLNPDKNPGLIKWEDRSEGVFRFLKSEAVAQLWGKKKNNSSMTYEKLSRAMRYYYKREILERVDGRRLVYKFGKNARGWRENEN
# In short: as §1
# [7] = molecular target: SPI1 (Homo sapiens, UniProt P17947 1-270)
# In short: as §1
# [8] = molecular target: SPIB (Homo sapiens, UniProt Q01892 1-262)
# SPIB, sequence (Q01892 whole entry): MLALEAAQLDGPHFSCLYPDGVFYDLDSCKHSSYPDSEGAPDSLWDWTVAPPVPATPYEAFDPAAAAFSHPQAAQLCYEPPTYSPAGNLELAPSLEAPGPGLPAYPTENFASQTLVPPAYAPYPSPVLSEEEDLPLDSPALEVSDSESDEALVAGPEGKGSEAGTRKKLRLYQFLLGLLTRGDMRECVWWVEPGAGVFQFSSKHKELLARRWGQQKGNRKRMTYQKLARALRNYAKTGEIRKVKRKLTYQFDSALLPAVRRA
# In short: as §1
# [9] = molecular target: T6, ELK3 (Homo sapiens, UniProt P41970 1-407)
# T6 sequence: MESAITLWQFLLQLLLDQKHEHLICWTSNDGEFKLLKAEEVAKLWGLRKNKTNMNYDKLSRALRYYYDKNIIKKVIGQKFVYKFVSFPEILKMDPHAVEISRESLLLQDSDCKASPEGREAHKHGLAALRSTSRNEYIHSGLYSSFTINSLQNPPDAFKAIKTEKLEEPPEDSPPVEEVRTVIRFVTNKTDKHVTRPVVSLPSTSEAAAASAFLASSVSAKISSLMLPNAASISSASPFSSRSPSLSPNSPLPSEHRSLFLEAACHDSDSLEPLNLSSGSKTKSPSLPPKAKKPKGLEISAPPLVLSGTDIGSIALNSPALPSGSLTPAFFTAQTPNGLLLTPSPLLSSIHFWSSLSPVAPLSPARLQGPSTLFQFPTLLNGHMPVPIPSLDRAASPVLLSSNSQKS
# In short: as §1
sequence,measurement,setting,value
TAATTT,binding signal,[1],"1.35 fold enrichment (6-mer frequency, TF over GST control)"
same,binding signal,[2],"1.28 fold enrichment (6-mer frequency, TF over GST control)"
same,binding signal,[3],"1.5 fold enrichment (6-mer frequency, TF over GST control)"
same,binding signal,[4],"1.4 fold enrichment (6-mer frequency, TF over GST control)"
same,binding signal,[5],"1.41 fold enrichment (6-mer frequency, TF over GST control)"
same,binding signal,[6],"1.41 fold enrichment (6-mer frequency, TF over GST control)"
same,binding signal,[7],"1.38 fold enrichment (6-mer frequency, TF over GST control)"
same,binding signal,[8],"1.5 fold enrichment (6-mer frequency, TF over GST control)"
same,binding signal,[9],"1.52 fold enrichment (6-mer frequency, TF over GST control)"
